Screens (PubChem)
A selection: hits, their analogues and other compounds. The true share with any hit is near 2%.
Gli-Sufu antag = antagonists of Gli-Sufu signaling; Sufu-KO-LIGHT fibroblasts, Gli luciferase reporter luminescence; inhibition, % at 5 µM; hit rate 0.74% among 340,000;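 active = inhibition above about 55%, limit read from the data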;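 also: 0% = DMSO-treated cells and 100% = wells with medium but no cells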
GalR3 antagonist = human GalR3 antagonism; O60755; HEK293 GalR3-CNG cAMP membrane potential fluorescence; galR3 body fused to GalR1 C-terminus; inhibition, % at 3 µM; hit rate 0.44% among 360,000; AID 651719;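 active = inhibition above the screen-wide average plus 3 SD, cut at about 13% in these data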;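 also: forskolin and galanin both at EC90 stimulate the cells; cAMP rise reported by CNG channel membrane potential dye signal; 0% = forskolin plus galanin with DMSO and 100% = forskolin alone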
COUP-TFII inh = inhibitors of human COUP-TFII (NR2F2); P24468; HEK293T NGFI-A luciferase reporter, luminescence; inhibition, % at 8.6 µM; hit rate 0.7% among 370,000; AID 686940;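 active = inhibition above a per-plate cutoff, mean inhibition of test wells between control levels plus 3 SD, cut at about 38% in these data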;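 also: cells cotransfected with COUP-TFII expression vector driving the NGFI-A reporter; 0% = median of COUP-TF2 test wells and 100% = reporter-only cells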
Target sequence (P24468 whole entry, looked up): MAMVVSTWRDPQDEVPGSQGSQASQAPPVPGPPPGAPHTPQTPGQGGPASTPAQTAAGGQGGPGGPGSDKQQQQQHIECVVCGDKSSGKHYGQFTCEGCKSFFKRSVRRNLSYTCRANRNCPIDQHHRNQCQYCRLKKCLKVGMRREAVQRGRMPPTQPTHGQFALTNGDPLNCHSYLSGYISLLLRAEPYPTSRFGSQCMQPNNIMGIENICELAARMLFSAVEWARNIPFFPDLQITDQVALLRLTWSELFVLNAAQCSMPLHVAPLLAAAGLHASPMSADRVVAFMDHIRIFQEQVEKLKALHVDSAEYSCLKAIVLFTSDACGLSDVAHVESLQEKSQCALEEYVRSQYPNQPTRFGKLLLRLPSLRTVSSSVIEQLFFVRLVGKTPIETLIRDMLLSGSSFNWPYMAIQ
697 NFkB inh = inhibitors of the PMA/ionomycin-induced NF-kB reporter in 697 B cells | 697 B-cell NF-kB luciferase reporter, 16 h | inhibition, % at 4 µM | hit rate 0.33% among 330,000 | AID 435022; in the data active = inhibition above about 35%
Jurkat NFkB inh = lowers PMA/ionomycin-induced NF-kB signal in Jurkat cells. inhibition, % at 4 µM. PMA/ionomycin-induced NF-kB luciferase reporter, luminescence. AID 435003. hit rate 0.53% among 330,000; in the data active = inhibition above about 50%
Gal4-VP16 ctr = counter-screen for COUP-TFII antagonists: inhibitors of VP16. HEK293 Gal4-VP16 luciferase reporter, luminescence. inhibition, % at 8.5 µM. shares compounds with COUP-TFII inh. hit rate 25% among 2,500; in the data active = inhibition above about 13%
COUP-TFII conf = confirmation of human COUP-TFII (NR2F2) inhibitors | hit rate 45% among 2,500 | shares compounds with COUP-TFII inh | inhibition, % at 8.5 µM | AID 687008 | HEK293 NGFI-A luciferase reporter, luminescence;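 active = mean inhibition over three repeats above a set limit taken from the earlier primary screen, cut at about 38% in these data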;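 also: 100% = cells given the luciferase reporter alone without the COUP-TF2 vector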
The depositor's hits bear a star; / = no result given.

SMILES	Gli-Sufu antag	GalR3 antagonist	COUP-TFII inh	697 NFkB inh	Jurkat NFkB inh	Gal4-VP16 ctr	COUP-TFII conf
CC(=O)c1ccc(S(=O)(=O)Nc2cccc(-c3ccc4nncn4n3)c2)cc1	-7	-4	0	0	-5	/	/
CN(CC#Cc1ccccc1)C(N)=NC(=O)/C=C/c1ccccc1	/	/	0	/	/	/	/
Cc1ccc(C(=O)Nc2cccc(C(F)(F)F)c2)cc1NC(=O)c1nccn1C	2	-7	14	-17	1	/	/
Cc1ccc(-n2c(C)c([N+](=O)[O-])c3ccc(O)c(CN(C)C)c32)cc1	-8	-4	43*	-37	19	14*	21
CCOC(=O)c1c(-c2ccccc2)csc1NC(=O)CSc1nc(N)cc(N)n1	26	-2	61*	-27	20	7	27
C#Cc1ccc(CN2CCC(C(=O)Nc3ccc(Oc4ccccc4)nc3)CC2)cc1	19	-7	49*	0	25	4	28
O=S1(=O)c2ccc(Br)cc2OC[C@H](Cc2ccccc2)N1Cc1cn(Cc2ccc(Br)cc2)nn1	/	/	-4	/	/	/	/
Nc1ccc(S(=O)(=O)N2CCc3ccccc32)cc1	-10	-10	12	4	4	/	/
CCCCC(=O)OCC(=O)C1(O)Cc2c(O)c3c(c(O)c2C(OC2CC(NC(=O)C(F)(F)F)C(O)C(C)O2)C1)C(=O)c1c(OC)cccc1C3=O (stereo not given)	39	-1	-18	/	/	/	/
CCC[C@H]1[C@@H](OC(=O)NCc2ccc(OC)c(OC)c2)CC[C@@]23CCCN2C(=O)CCC[C@@H]13	/	/	4	/	/	/	/
COc1ccc(-c2nn(C)c(=O)c3ccccc23)cc1CNS(C)(=O)=O	0	-3	-22	29	-1	/	/
S=C(Nc1ccc(Nc2ccccc2)cc1)Nc1ccccn1	35	4	39*	-63	18	-30	16
CC(COc1cccc(OC(F)(F)F)c1)CN1CCC(C(O)(c2ccccc2)c2ccccc2)CC1 (stereo not given)	/	/	6	/	/	/	/
COc1ccc(C2Nc3ccccc3C(=O)N2Cc2ccco2)cc1COc1c(C)cc(NC(C)=O)cc1C (stereo not given)	/	/	14	/	/	/	/
CC(C)C[C@@H](CO)N1Cc2nnn(Cc3ccccc3)c2-c2ccccc2S1(=O)=O	/	/	2	/	/	/	/
CCCCNC(=O)c1cc2c(=O)n(CC)c3ccccc3c2s1	29	-13	0	24	7	/	/
O=C(Nc1ccccc1)NC1CCCCCCC1	-36	-5	-43	-42	-65	/	/
Cc1c(CCC(=O)N[C@@H](CCCNC(N)=O)C(=O)O)c(=O)oc2cc3oc4c(c3cc12)CCCC4	20	-9	53*	26	-9	29*	29
O=C(NCCc1cn2ccccc2n1)c1cc(COc2ccc3ncccc3c2)on1	44	-2	64*	-10	18	-3	83*
CC1(C)CC(=O)C=C(c2ccc(-c3cnc4ccccc4c3)cc2)C1=O	/	-5	42*	/	/	-62	78*
CCN(CC)CCC(=O)N1C/C(=C/c2ccccc2)C(=O)/C(=C\c2ccccc2)C1	-3	-4	74*	/	/	67*	65*
On1ccccc1=S	74*	-1	66*	/	/	87*	46*
CCOC(=O)[C@@]12CN(C(=O)OC(C)(C)C)CC=C1N(Cc1ccc(OC)cc1)C(=O)[C@H]2CC(=O)N1CCN(C(=O)c2ccco2)CC1	/	/	14	/	/	/	/
O=C(N/N=C\c1ccc([N+](=O)[O-])o1)C1COc2ccccc2O1 (stereo not given)	2	-6	44*	2	6	-5	25
O=S(=O)(c1ccc(-c2csc(Nc3ccc(F)cc3)n2)cc1)N1CCCC1	26	1	46*	-39	16	-11	24
CC1CC(C)C[N+](=C2C=C(N3CCCC3)CC(C)(C)C2)C1 (stereo not given)	86*	28*	62*	/	/	15*	59*
CC(C)c1ccc(C(=O)Nc2ccc(CN3CCOCC3)cc2)cc1	2	-10	38*	-79	-11	-38	6
CN=C1S/C(=C/c2cc(C)n(-c3ccc(Cl)cc3F)c2C)C(=O)N1C	/	/	0	/	/	/	/
O=C(CN1C(=O)/C(=C\C=C\c2ccccc2)SC1=S)Nc1ccc(F)cc1	-17	-2	-3	-28	-5	/	/
Cc1ccc(OCCCC(=O)Nc2ccc(Cl)c(S(=O)(=O)N3CCOCC3)c2)cc1	1	-8	57*	-22	21	-5	36
